Screens: PubChem BioAssay, National Center for Advancing Translational Sciences (NCATS)
In the library only some 6.4% were active in any assay of this set; here they are far more common.
Gal4-VP16 FLuc = inhibits Gal4-VP16 luciferase reporter, ROR gamma counter-screen; Drosophila S2 Gal4-VP16 UAS-luciferase, luminescence, 20 h; Potency, µM (highest dose often 53.6 µM), for the others: top-dose activity, negative = inhibition, usual class: inhibitors; 3.5% of 310,000 active;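 further: Gal4-VP16 expression switched on by copper sulfate through the metallothionein promoter; nearly all actives have a fitted effect of over 50% in size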
RORg inh = blocks mouse ROR gamma transcriptional activity; P51450; Drosophila S2 Gal4-RORgamma UAS-luciferase reporter, 20 h; Potency, µM (titrated, usually from 53.6 µM), without a hit: at the top dose activity change, negative = inhibition, most hits filed as inhibitors; 5.4% of 310,000 active; AID 2551; further: nearly all actives have a fitted effect of over 60% in size
Target sequence (P51450 whole entry, looked up, the tested form may be a part): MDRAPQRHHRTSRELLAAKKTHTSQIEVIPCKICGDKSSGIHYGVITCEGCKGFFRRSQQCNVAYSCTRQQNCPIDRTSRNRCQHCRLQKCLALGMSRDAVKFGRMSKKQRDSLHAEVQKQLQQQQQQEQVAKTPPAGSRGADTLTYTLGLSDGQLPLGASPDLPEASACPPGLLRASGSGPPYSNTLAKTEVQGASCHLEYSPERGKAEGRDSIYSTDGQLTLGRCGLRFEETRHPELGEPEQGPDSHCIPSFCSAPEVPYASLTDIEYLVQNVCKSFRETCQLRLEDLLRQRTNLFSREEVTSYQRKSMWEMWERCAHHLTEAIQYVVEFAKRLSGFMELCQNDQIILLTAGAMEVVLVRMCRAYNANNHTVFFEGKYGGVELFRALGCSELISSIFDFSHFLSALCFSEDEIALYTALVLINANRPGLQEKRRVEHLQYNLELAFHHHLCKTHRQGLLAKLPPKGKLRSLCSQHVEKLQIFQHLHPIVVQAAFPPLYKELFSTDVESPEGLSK
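Drosophila S2 cells stably expressing Gal4-DBD/mouse RORγ fusion under metallothionein promoter plus UAS-luciferase; compound 1 h, then 700 uM CuSO4 induction for 20 h at ambient temperature; inhibition read as reduced luminescence.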
Luc counter = blocks Kinase-Glo luciferase, a counter-screen artifact | Q27757 | Potency, µM (top dose mostly 38.3 µM), for the others: top-dose activity change, negative = inhibition, usual class: inhibitors | Kinase-Glo luciferase, ATP luminescence, 8 min | 0.28% of 200,000 active; further: nearly all actives have a fitted effect of over 60% in size
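Recombinant Kinase-Glo luciferase, 10 uM ATP (linear range), luciferin; imidazole pH 7.2 / KCl / MgCl2 / Tween / BSA buffer; 8 min RT; luminescence.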
* hit, by the source's call; ? = inconclusive; . = no result shown; [ ] = another dose, or the depositor's remark. The call rests on the fitted dose curve; in most records, active means well fitted curve in the direction sought with a large enough effect; inconclusive means small, poorly fitted or top-dose-only effect, or another doubt; inactive means no such curve, though single readings can be large; an effect the other way counts as inactive or inconclusive. On the % scale 0 is the no-effect control and ±100 the full control effect; potency means the concentration at half of the fitted maximal effect.

SMILES | Gal4-VP16 FLuc | RORg inh | Luc counter
CSc1cccc(NC(=S)N2CCCN(Cc3ccc(F)cc3)C2)c1 | -3% | ? | 3%
CCCc1nn(C)c(C(=O)Nc2ccc3ccccc3c2)c1Cl | 1% | 1% | -4%
O=C(O)c1cc(=O)c2cc(Cl)ccc2[nH]1 | -5% | 3% | .
O=C1C(Cl)=C(NCCN2CCOCC2)C(=O)c2ncccc21 | 2.8µM* | 4.5µM* | -11%
Cc1ccc(/C=N/Nc2nc3ccccc3[nH]2)s1 | 5µM* | 4.5µM* | -11%
O=C1Nc2cc3c(cc2C1=O)sc1ccccc13 | -25% | ? | .
Cc1noc2ncnc(Oc3ccc(F)cc3)c12 | 1% | -7% | 2%
CCCCC1NC(=S)N(C2CCCCC2)C1=O (stereo not given) | ? | 13µM* | 5%
O=C1CSC(=S)N1/N=C/C=C/c1ccccc1 | ? | 2.5µM* | -1%
CC(C)N(C(C)C)S(=O)(=O)c1ccc(NN)nc1 | ? | 14µM* | .
COC(=O)CCN(c1ccccc1)S(=O)(=O)c1cc(-c2cc(C)no2)ccc1C | 2% | -14% | .
CCOc1cc(NC(=O)c2ccccn2)c(OCC)cc1NC(=O)c1ccc(C)cc1 | 0% | 2% | -6%
COc1ccc2c(c1)OC1=C(C(=O)CCC1)C2C1=C(O)CCCC1=O (stereo not given) | 10% | 11µM* | 2%
COc1ccc(CNC(=O)Cc2cn(C)c3ccccc23)c(OC)c1 | -16% | 23% | .
COc1ccc(Cl)cc1C(=O)NNC(=O)c1cccc([N+](=O)[O-])c1 | -4% | -35% | 0%
CCOC(=O)Cc1nc2ccccc2o1 | -4% | 13% | -2%
CCCCNc1nc(C)c(C(C)=O)cc1C#N | 20% | -2% | 1%
S=C(N/N=C/c1ccc2c(c1)OCO2)NC1CC2CCC1C2 (stereo not given) | 3.2µM* | 4.5µM* | .
Cc1cc(=O)c(C(=O)O)nn1-c1ccccc1 | 5% | -3% | 4%
OC(CNCCc1ccc(C(F)(F)F)cc1)COc1ccc2ccccc2c1 (stereo not given) | 11µM* | 16µM* | 0%
CC(=O)NCCCS(=O)(=O)O | 0% | 24% | .
CCCCN1C(=O)N(C)C2NC(=S)NC21 (stereo not given) | 0% | 26% | .
Nc1nc(-c2ccccc2)cs1 | 6% | 8% | 18%
Cc1cc(C)cc(NC(=S)NCc2cccn2C)c1 | 10µM* | 2.8µM* | -2%
O=C(NCCCN1CCOCC1)C(C(=O)NCCCN1CCOCC1)c1ncc(C(F)(F)F)cc1Cl | -3% | 9% | 3%
SMILES | Gal4-VP16 FLuc | RORg inh | Luc counter
COc1ccc(NC(=O)c2c(NC(=O)CNCc3ccco3)sc3c2CCC3)c(OC)c1 | 2.5µM* | 1.1µM* | -4%
CCNc1nc(N2CCCC2)nc(N2CCCC2)n1 | -9% | -27% | -3%
COc1cc2nc(SCc3ccc(Cl)cc3Cl)n(Cc3cccs3)c(=N)c2cc1OC | 16µM* | ? | 1%
Cc1ccc(NCC(=O)Nc2c(C)n(C)n(-c3ccccc3)c2=O)cc1S(=O)(=O)N(C)C | -6% | 1% | .
CCc1nnc(SCC(=O)NC2CC2)n1CC | -1% | 5% | .
CCN1CCCC(Sc2nc3c([nH]2)c(=S)n(C)c(=O)n3C)C1 (stereo not given) | 6.3µM* | 4µM* | .
O=c1c2sc3ccccc3c2[nH]c(=S)n1CCN1CCOCC1 | -1%[10 µM] | -21% | 0%
CCc1cccc(C)c1NC(=O)CC1Oc2ccc(C)cc2NC1=O (stereo not given) | 4% | 17% | .
O=C(CCNC(=O)c1ccccc1Cl)Nc1nccs1 | -6% | 16% | 2%
CCOC(=O)c1c(C)oc2c1c(C=NCCO)c(O)c1ccccc12 | ? | 11µM* | 1%
C=CCn1c(-c2ccco2)n[nH]c1=S | ? | 10µM* | 4%
COc1ccc(/C=C/C(=O)OCC(=O)Nc2c(C)cccc2C)cc1 | -8% | 0% | 0%
Cc1cc(C(=O)Nc2sc3c(c2C#N)CCC(C)C3)no1 (stereo not given) | ? | ? | 1%
COc1ccccc1C(=O)NC(=S)NNC(=O)c1sc2ccccc2c1Cl | -10% | 3% | 2%
O=C(CN(CC1CCCO1)C(=O)CNS(=O)(=O)c1ccc(F)cc1)NC1CCCC1 (stereo not given) | 12% | -19% | .
COc1ccccc1CNC(=S)NC1CCCCC1 | 10µM* | 2.2µM* | 4%
Cn1cccc1CNC(=O)Nc1ccccc1 | 10% | ? | 6%
Cc1onc(-c2ccccc2)c1C(=O)NCc1ccccc1F | 5% | 9% | .
COc1ccc(-c2cc(C3C4C=CCC(C)C4C(=O)N3Cc3ccccc3)ccc2F)cc1OC (stereo not given) | 8% | ? | .
COc1ccccc1C(=O)N/C(=C\c1cn(C)c2ccccc12)C(=O)N1CCCC1 | 0% | -29% | .
Cn1cc(CN(CCO)Cc2cccs2)c(-c2ccccc2F)n1 | 11% | 24% | -2%
COc1cccc(OCc2cc(C(=O)NCc3ccccn3)no2)c1 | -7% | ? | .
COC(=O)CCC(=O)Oc1ccc(OC(=O)CCC(=O)OC)cc1 | ? | 13µM* | 1%
Cc1ccc(C(O)(C(=O)NN(C(=O)c2ccccc2)c2ccccc2)c2ccc(C)cc2)cc1 | -15% | 13% | 2%
CN(C)CCN(CC1CCCN(Cc2ccccc2F)C1)C(=O)c1ccc(Cl)cc1 (stereo not given) | -11% | 1% | .
SMILES | Gal4-VP16 FLuc | RORg inh | Luc counter
O=C(N/N=C\c1ccccn1)C1c2ccccc2Oc2ccccc21 | ? | 7.9µM* | 4%
COCc1nc2ccccc2n1CCc1ccccc1 | ? | 11µM* | .
CCOCCCNC1=C(Cl)C(=O)c2ccccc2C1=O | ? | -42% | .
CC1(C)CC2(CCO1)OC(=O)CC2C(=O)Nc1ccccc1Cl (stereo not given) | 3% | 0% | 0%
Cc1cccc(Cn2c(NCCO)nc3c2c(=O)n(C)c(=O)n3C)c1 | 4.5µM* | ? | 6%
COc1ccc(C(=O)Nc2cccc(OC)c2)cc1 | 1% | 6% | 7.9µM*
C=C(C)CNC(=S)NNC(=O)CCn1c2ccccc2c2ccccc21 | ? | 7.1µM* | 1%
N#C/C(C(=O)N1CCOCC1)=C1/SC(Cc2ccccc2Cl)C(=O)N1c1ccccc1 (stereo not given) | 5% | 4% | -5%
O=C(O)c1ccc(Nc2nc3c(s2)CCCC3)cc1 | 3.5µM* | 1.3µM* | -4%
O=C(N/N=C(\c1ccccc1)c1cccnc1)c1cccc(F)c1 | . | 0.13µM* | .
CCOC(=O)CC(NC(=O)c1ccc(C)cc1)c1ccc(OC)cc1 (stereo not given) | -6% | 15% | 5%
CCN1CCN(C(CNS(=O)(=O)c2ccc(Cl)cc2)c2cccnc2)CC1 (stereo not given) | -9% | -8% | .
COc1ccc(NC(=O)N2CCC3(CC2)CCN(S(=O)(=O)c2ccccc2)CC3)cc1 | ? | ? | -1%
